Measurements from the supplement of paper PMC6555819.

What was measured:
Experiment in all cases: PBM binding z-score (relative to random genomic background probes); higher = stronger binding; sequences stand for … in GC…GCGATTGACAGCGTAGAATGAAGG
[1] = system: PPARg:RXRa DBDmut IVT, anti-RXR (DBD mutation: RXRa K156A/R161A, NR concentration 270 nM, RXRa partner concentration 90 nM)
Outline: (§1)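 Binding z-scores were set against random background probes. The data came from custom Agilent 4×180K protein-binding microarrays carrying double-stranded probes with 34-nt variable regions, incubated 1 h with ligand-free nuclear receptor dimers. Partner-specific antibodies detected binding, and scanned fluorescence was regression-normalized.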

[2] = system: PPARg:RXRa IVT, anti-PPARg (NR concentration 270 nM, RXRa partner concentration 90 nM)
Outline: as §1

[3] = system: PPARg DBDmut:RXRa IVT, anti-PPARg (DBD mutation: PPARg1 K132A/R137A, NR concentration 270 nM, RXRa partner concentration 90 nM)
Outline: as §1

[4] = system: PPARg DBDmut IVT, anti-PPARg (DBD mutation: PPARg1 K132A/R137A, NR concentration 270 nM)
Outline: as §1

[5] = system: PPARg homodimer (NR concentration 180 nM)
Outline: as §1

[6] = system: PXR:RXRa (NR concentration 270 nM, RXRa partner concentration 90 nM)
Outline: as §1

[7] = system: PXR homodimer (NR concentration 270 nM)
Outline: as §1

[8] = system: RARa:RXR (NR concentration 270 nM, RXRa partner concentration 90 nM)
Outline: as §1

[9] = system: RARa homodimer (NR concentration 270 nM)
Outline: as §1

[10] = system: RARb:RXRa (NR concentration 270 nM, RXRa partner concentration 90 nM)
Outline: as §1

[11] = system: RARb homodimer (NR concentration 270 nM)
Outline: as §1

[12] = system: RARg:RXRa (NR concentration 270 nM, RXRa partner concentration 90 nM)
Outline: as §1

[13] = system: RARg homodimer (NR concentration 270 nM)
Outline: as §1

[14] = system: RXRa DBDmut IVT, anti-RXR (DBD mutation: RXRa K156A/R161A, NR concentration 90 nM)
Outline: as §1

[15] = system: RXRa homodimer (NR concentration 180 nM)
Outline: as §1

[16] = system: THRa:RXRa (NR concentration 90 nM, RXRa partner concentration 90 nM)
Outline: as §1

[17] = system: THRa homodimer (NR concentration 90 nM)
Outline: as §1

[18] = system: VDR homodimer (NR concentration 270 nM)
Outline: as §1

Sequence	PBM binding z-score [1]	PBM binding z-score [2]	PBM binding z-score [3]	PBM binding z-score [4]	PBM binding z-score [5]	PBM binding z-score [6]	PBM binding z-score [7]	PBM binding z-score [8]	PBM binding z-score [9]	PBM binding z-score [10]	PBM binding z-score [11]	PBM binding z-score [12]	PBM binding z-score [13]	PBM binding z-score [14]	PBM binding z-score [15]	PBM binding z-score [16]	PBM binding z-score [17]	PBM binding z-score [18]
CGTGCAAGGTCAGCAGGTCAGTGAAAGCGACGTG	3.36	3.96	-0.142	0.527	2.62	3.87	0.564	4.71	0.769	5.35	4.76	6.54	7.05	2.5	5.2	4.03	2.04	1.73
CAGCCTAGGTCAGGGCCATTATAGGAGGAACGTT	1.48	1.78	-0.531	-0.742	0.564	0.649	-0.202	1.15	0.229	3.45	2.66	3.08	4.01	0.265	1.84	2.07	0.505	-0.15
TCGATTAGGTTAGTCGGGGCATTCAGCCAACATA	2.2	0.996	0.0217	-0.0761	0.302	0.39	0.0297	0.45	-0.0114	0.705	0.609	0.149	0.141	1.32	0.147	1.4	0.446	0.465
ATCTCTAGGTAACTAGTTCAGTGAAAGAGAGGAC	2.81	2.6	1.49	0.893	0.154	0.527	0.481	0.382	0.388	0.464	0.47	0.193	0.685	-0.215	0.0901	0.996	0.507	0.877
TCTTGTAGATCAACAGGAGGTTAAGAAGGATCGA	1.57	0.719	0.516	0.84	-0.0308	0.778	-0.0185	0.915	-0.325	0.474	0.431	0.952	0.15	0.27	1.09	0.94	-0.619	-0.0476
CCTACTGGGCCAAGAAAGGTCATTGATTCAGTGA	3.49	3.92	-0.232	0.143	2.98	5.1	1.18	5.31	1.75	3.89	4.44	3.99	3.46	0.261	4.4	3.43	0.419	2.23
CGTCAAAGTTCAACTAAGGTAACGTCAAGCACGC	0.771	2.28	0.0665	0.943	3.82	5.69	4.39	4.56	1.85	5.3	4.4	5.96	6.81	4.8	4.81	5.05	1.86	3.9
ATCTCTAGGTAACAGGTTCAGTGAAAGAGAGGAC	3.85	3.15	1.83	1.35	1.4	0.871	1.43	0.854	0.973	0.893	1.15	0.818	0.667	0.757	0.828	1.58	1.34	2.78
AGATTGAGGTTATACGTAGATCAGGGAAGAAAGT	2.54	1.38	1.05	1.23	0.726	1.23	0.75	1.7	0.422	1.28	0.842	1.71	0.96	1.28	2.2	2.24	0.943	0.908
CGAACGAGGGCATGATTTGATAGCAAATGCCGAT	2.59	1.81	-0.0165	-0.269	-0.834	0.0992	-0.377	0.0639	-0.507	1.78	0.522	0.771	1.19	1.99	0.631	0.985	-0.278	0.561
AGAACGAGGGCACGCTGGGTTGATAGCAGAGTAG	3.63	3.69	1.12	0.143	0.498	1.25	0.183	1.17	0.372	2.41	1.28	2.01	2.36	1.87	1.56	2.5	0.224	2.08
CCTTACGTGTCACTGACAGGTTATAGCATTTGGA	2.18	1.32	0.83	1.13	1.53	0.903	0.611	1.21	1.67	1.19	1.37	1.71	1.21	0.934	0.941	0.816	0.847	0.842
CGTCCAAGGACATAGGAGGTCAGTGAAGACAGAT	0.24	1.36	-0.861	-1.72	1.48	2.07	0.81	2.11	0.692	2.76	3.17	2.46	3.05	0.749	1.64	3.54	1.83	1.48
CGAACTAGGTCATCCAGGACAGTGACTACATTGA	8.16	8.47	4	0.771	3.18	1.88	1.13	2.32	0.438	3.95	3.11	4.13	4.54	2.28	2.93	3.77	2.2	1.69
TCTAGTTGGTCACGGAGATCACACACGACGGGTA	2.55	2.3	0.815	0.952	0.853	0.363	0.241	0.735	0.576	1.57	1.07	1.07	1.4	0.762	1.19	0.155	0.328	0.211
CGCACTAGGTCAAGGACAGTGAATCTCCGCACGC	8.02	7.89	1.21	0.566	1.2	1.15	0.0235	1.92	0.00773	3.92	3.34	3.82	4.48	1.72	2.63	3.03	2.15	0.387

Sequence	PBM binding z-score [1]	PBM binding z-score [2]	PBM binding z-score [3]	PBM binding z-score [4]	PBM binding z-score [5]	PBM binding z-score [6]	PBM binding z-score [7]	PBM binding z-score [8]	PBM binding z-score [9]	PBM binding z-score [10]	PBM binding z-score [11]	PBM binding z-score [12]	PBM binding z-score [13]	PBM binding z-score [14]	PBM binding z-score [15]	PBM binding z-score [16]	PBM binding z-score [17]	PBM binding z-score [18]
CCTACTGGCCCAAAAAGGTCATTGATGCCGATAA	0.453	1.52	-0.0321	-0.749	3.4	4.99	2.07	5.65	2.16	3.99	4.52	4.52	4.12	0.618	5.25	3.39	1.13	2.65
CCTTACGGGTCACTGACAGGTTATAGAATTTGGA	3.42	3.6	1.19	0.387	2.22	3.68	0.414	4.32	1.29	3.93	3.22	5.81	4.95	1.92	5.1	3.02	0.45	0.936
TCATATAGGTAAATAGGTGAAAGTCCGTAAGTTA	5.74	6.26	1.25	1.38	1.18	1.13	0.363	1.44	1.54	0.905	1.17	1.26	0.407	1.39	1.62	0.865	0.0399	0.337
GCTAGTTGGTCAGTAAAAGGTCACAAACCGGTCG	0.812	2.83	-0.571	-0.0957	2.9	4.8	1.2	5.58	1.91	3.91	4.94	4.99	4.28	0.203	4.8	3.32	1.15	1.71
GCTCGGTGGACAAGGTCAGAGCTTTGTCCGTAGA	0.124	0.413	-1.69	-0.301	0.136	1.68	-0.455	2.25	-0.966	2.68	2.7	2.44	2.14	0.246	1.96	2.48	1.14	0.24
CCTACTGGGCCACGAAAGGTCATGGATTCAGTGA	5.9	6.03	-0.103	-0.148	3.03	5.15	0.707	5.48	1.81	4.27	4.94	5.28	4.71	-0.0305	6.03	3.97	1.17	1.35
TGAATGAGGTTATAAGATCAGGGGACGTTGCAAA	1.5	1.82	0.706	0.291	0.361	0.901	0.3	1.58	0.169	1.43	0.854	1.51	0.975	1.3	2.02	2.1	0.619	1.21
TTACCAAGGTGATAGGTCGTTGATGCACGCCTTG	1.07	2.82	0.428	0.413	1.26	0.611	-0.14	1.36	-0.163	1.07	0.852	0.727	0.286	-0.12	1.51	1.25	0.482	0.256
ATCGAGAGGTCGTGAGGTGAGTATACAGAAAGGC	0.135	2.04	1.16	0.618	1.02	2.66	0.102	3.54	0.567	3.05	2.4	3.66	3.28	1.43	4.24	3.36	1.63	1.87
CGTCCAAGGTCAAGGTCAGTGGAAGAGACTCGAA	3.54	4.55	0.113	-0.109	3.84	4.68	1.08	4.79	0.944	5.61	5.13	6.64	7.58	3.79	6.05	4.21	3.67	3.15
AGAACGAGGGCAATGAGGTGATAGCACGGGTGGC	3.36	3.33	0.776	0.448	0.588	1.06	0.905	0.818	0.144	2.13	1.58	1.49	1.52	1.37	1.04	2.46	0.988	1.57
CCTAGTTGGTCAAGGTCACTCACGCTATAGGTAC	2.34	3.16	0.496	1.05	3.66	3.73	2.8	3.58	2.53	4	4.26	4.06	4.75	2.1	3.76	3.83	3.83	3.53
ACTCTGAGGACAAAGGTCAGAGCTACGCCAGTGA	1.18	4.01	0.601	0.00649	3.26	3.74	0.395	5.19	0.924	4.47	4.42	6.21	5.31	2.07	5.18	4.44	2.66	1.19
GCGACTGGGGCATCAGCAGGTTACCGTAACTTAA	3.92	3.16	-0.711	-1.13	0.0663	-0.0573	-0.613	0.398	-0.334	0.841	1.14	0.702	0.193	-0.433	0.309	1.03	-0.152	-0.576
CAAACTCGGTCAAAGGTCAAAGTCGAGCCAACCA	5.71	7.61	1.95	3.41	6.43	6.69	2.5	8.37	3.33	5.43	5.08	8.4	6.7	2.48	9.27	4.33	1.31	3.31
